According to PubChem BioAssay (NCI):
Where “and” joins values, the source holds several entries; their conditions need not be identical. Identical values can stand only once. The panel holds about 79,000 compounds, 15% with a hit somewhere; the sample as a whole holds those more often. Calls of active or inactive are those of the source. Rule as the data show it: active = growth inhibition above about 70%; inactive = the rest.

Key:
[1] = NCI Yeast Anticancer Drug Screen. Data for the rad50 strain (AID 155);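 also: 0% = growth of vehicle-only cultures of the same strain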; conditions: S. cerevisiae rad50 strain growth inhibition, active compounds read high; at 50.0 µM unless noted
Summary of the method: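 Readout: growth inhibition relative to vehicle-treated cultures. Compound exposure was carried out in a genetically defined yeast strain deficient in DNA damage repair.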

[2] = NCI Yeast Anticancer Drug Screen. Data for the mec2-1 strain (AID 157); conditions: S. cerevisiae mec2-1 strain, active compounds read high; at 50.0 µM unless noted
Summary of the method: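 Growth inhibition is read against vehicle-treated controls after compound exposure of the mec2-1 yeast strain, which is defective in DNA damage repair or cell cycle control.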

[3] = NCI Yeast Anticancer Drug Screen. Data for the sgs1 mgt1 strain (AID 161);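 also: 0% = growth of cultures given vehicle only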; conditions: S. cerevisiae sgs1 mgt1 strain, active compounds read high; at 50.0 µM unless noted
Summary of the method: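 This yeast growth screen uses a strain with defined DNA-repair lesions; compound-treated growth is compared with vehicle-treated growth.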

[4] = NCI Yeast Anticancer Drug Screen. Data for the cln2 rad14 strain (AID 165);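 also: 0% = growth equal to vehicle treated cultures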; conditions: S. cerevisiae cln2 rad14 strain, active compounds read high; at 50.0 µM unless noted
Summary of the method: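 Growth inhibition, relative to vehicle-treated controls, is the read-out. The test organism is a yeast strain with defined genetic alterations, cln2 rad14.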

[5] = NCI Yeast Anticancer Drug Screen. Data for the bub3 strain (AID 167); conditions: S. cerevisiae bub3 mutant strain, active compounds read high; at 50.0 µM unless noted
Summary of the method: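 Readout: yeast growth inhibition, expressed relative to vehicle-only wells. The test organism is a mutant strain from a panel with lesions in DNA repair or checkpoint genes.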

[6] = NCI Yeast Anticancer Drug Screen. Data for the mlh1 rad18 strain (AID 175); conditions: S. cerevisiae mlh1 rad18 strain growth inhibition, active compounds read high; at 50.0 µM unless noted
Summary of the method: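 Cells of a genetically altered yeast strain, deficient in DNA damage repair, were treated with compound. Their growth was then compared with that of vehicle-treated cultures to give inhibition.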

Measured: growth inhibition

O=C(O)c1ccccc1Br
inactive: [1] 1.1% | [2] 5.4% | [3] -13.6% | [4] -6.95% | [5] -17.4% | [6] -3.35%

O=C1/C(=C/c2ccc(Cl)cc2)CCC1CN1CCOCC1 (stereo not drawn)
active: [1] 89.8% | [2] 92.2% | [3] 89.2% | [4] 92.3% | [5] 91.1% | [6] 92%

CCC(CN)C(F)(F)C(F)(F)C(F)(F)F (stereo not drawn)
inactive: [1] 4.65% | [2] -12.2% | [3] -5.45% | [4] 2.7% | [5] 8.3% | [6] 6.05%

OC1(c2nccc3ccccc23)CCN(CCc2ccccc2)CC1
inactive: [1] 46.5% | [2] 33.4% | [3] 55.8% | [4] 40.5% | [5] 17.9% | [6] 34.8%

CC(=O)Oc1ccc2c(c1)CCC2
inactive: [1] 9.85% | [2] 12.8% | [3] 1.4% | [4] 8.25% | [5] 15.1% | [6] 0.1%

CCOC(=O)/C(C#N)=C/c1ccccc1Cl
inactive: [1] 12.1% | [2] -6.3% | [3] -30.6% | [4] 16.1% | [5] -20.1% | [6] 6.35%

CC(C)=NOc1ccccc1[N+](=O)[O-]
inactive: [1] 8.65% | [2] 6.15% | [3] 7.15% | [4] -14.7% | [5] -13.2% | [6] 12.1%

CCCCCCCCCOc1ccc(C=Nc2ccc(C)cc2)cc1
inactive: [1] -4.3% | [2] 7.8% | [3] -2.55% | [4] -18.9% | [5] -10.9% | [6] -4.65%

Cn1ncc2c(NC(C)(C)CC(C)(C)C)ncnc21
inactive: [1] 21.1% | [2] 7.95% | [3] 1.05% | [4] 1.55% | [5] 45.4% | [6] 16.8%

COc1cc(C2c3cc4c(cc3OC(N3CCOCC3)C2C)OCO4)cc(OC)c1O (stereo not drawn)
inactive: [1] -17.1% | [2] -25.8% | [3] -23.3% | [4] -12.5% | [5] -8.95% | [6] -8%

OCC(O)C1OC(O)C(O)C(O)C1O (stereo not drawn)
inactive: [1] 1.45% | [2] -7.75% | [3] -32.2% | [4] -49.4% | [5] -6.75% | [6] 10.4%

CC(=O)OC(C)(C)C#CC(C)(C)OC(C)=O
inactive: [1] -9.95% | [2] -24.4% | [3] -15.4% | [4] 3% | [5] -11.7% | [6] -19.3%

Clc1cccc(NC2=NCCN=C(Nc3cccc(Cl)c3Cl)SS2)c1Cl
inactive: [1] 8.6% | [2] -17.5% | [3] -0.75% | [4] 5.85% | [5] 3.75% | [6] 6.55%

[N-]=[N+]=C(C(=O)CN1CCCC1=O)S(=O)(=O)c1ccccc1
inactive: [1] 10.4% | [2] -6.4% | [3] -6.55% | [4] 9.1% | [5] -2.85% | [6] 16.2%

CC1(C)CC[C@]2(C(=O)O)CC[C@]3(C)C(=CC[C@@H]4[C@@]5(C)CC[C@H](O)C(C)(C)[C@@H]5CC[C@]43C)[C@@H]2C1
inactive: [1] -3.7% | [2] 4.4% | [3] -7.5% | [4] 13.2% | [5] 0.1% | [6] -3.9%

Cc1ccc(S(=O)(=O)N(C)CCCC#N)cc1
inactive: [1] -11.4% | [2] -16.3% | [3] 6.2% | [4] -3.1% | [5] -6.6% | [6] -19.6%

COc1cc(OC)c(C2SCC(=O)N2c2nnc(C(F)(F)F)s2)cc1OC (stereo not drawn)
inactive: [1] 9.9% | [2] 13.8% | [3] 5.15% | [4] 3.75% | [5] 25.9% | [6] 6.8%

c1cc(-c2cnc(-c3ccc4c(c3)CCCO4)o2)ccn1
inactive: [1] 40.5% | [2] 29.9% | [3] 31.6% | [4] 17.9% | [5] 46.5% | [6] 44.1%

O=C(Sc1ccc(Br)cc1)c1ccccc1
inactive: [1] 29.1% | [2] 24.2% | [3] 1.15% | [4] 13.2% | [5] 10.4% | [6] 1.25%

N#CC1CC2CC1C1OC21 (stereo not drawn)
inactive: [1] -15.4% | [2] -10.3% | [3] -14.1% | [4] 9.35% | [5] -2.25% | [6] -5.9%

c1ccc2c(c1)OC1OC2Oc2ccccc21
inactive: [1] -25.8% and -10.4% | [2] -39.1% and -3.85% | [3] -26.3% and 7.8% | [4] 1.6% and -6.05% | [5] -57.5% and 8.1% | [6] -28.9% and 11.8%

O=[N+]([O-])/C=C/c1cn(CCCCCCCCCCCCn2cc(/C=C/[N+](=O)[O-])c3ccccc32)c2ccccc12
inactive: [1] -1.5% | [2] -24.6% | [3] -3.9% | [4] 6.45% | [5] -19.4% | [6] -13.6%

Cc1ccccc1C(=O)NCC(=O)O
inactive: [1] 10.8% | [2] -28.1% | [3] 8.2% | [4] 3.65% | [5] -4.1% | [6] 12.3%
